This passage reports RAM network inhibition results from PubChem BioAssay.

Active and inactive are the calls of the source.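 How the source made its calls: active means RAM network inhibition above 8.4% in each of two replicates, 3 SD over the compound average; inconclusive means above 8.4% inhibition in only one replicate; inactive means 8.4% inhibition or less in each replicate.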

This assay can be described thus: RAM signaling pathway blockade in yeast – S. cerevisiae, Pdr1DBD-CYC8 efflux-inhibited sensitized strain, primary screen (AID 1298).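 Further: 0% = DMSO untreated cells without growth and 100% = 10 µM 1-NA-PP1 full growth; higher means more yeast growth rescued from 5-FOA killing.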 The settings on record: S. cerevisiae cbk1-as DSE1-URA3 strain, 5-FOA growth OD615, 2 d; at 50 µM; hits give high values.
For `O=C(NC1CCCCCC1)C1CCCN1S(=O)(=O)c1cccc2cccnc12` (configuration not stated), the RAM network inhibition is 3.74% (inactive).

With `O=C(COc1ccccc1)NCc1nnc(SCC(=O)Nc2nccs2)n1-c1ccccc1`, the RAM network inhibition was 4.48% (inactive). The result for `O=C(NCCc1csc(-c2ccccc2)n1)c1cccs1` reads 3.89% (inactive); that for `COc1ccc(C2(C(=O)NCCCN(C)C)CCOCC2)cc1`, 1.69% (inactive); that for `COc1ccc(OCc2nnc(SCC(=O)O)n2N)cc1`, -2.27% (inactive). With `Cc1cccc(N2CC(c3nc4ccccc4n3C)CC2=O)c1C` (configuration not stated), the RAM network inhibition is 3.58% (inactive). The result for `CN(C)S(=O)(=O)c1ccc(C(=O)Nc2ccc(F)cc2F)cc1` reads 2.9% (inactive). For `CC(=O)CCc1c(C)[nH]c2ccc(NC(C)=O)cc2c1=O` the value was 2.81% (inactive); for `CC(C)C(NC(=O)CN1C(=O)c2ccccc2S1(=O)=O)C(C)C`, -1.56% (inactive). As to `CC12CCC(C(=O)Nc3ccc4c(c3)OCCO4)(OC1=O)C2(C)C` (configuration not stated), the RAM network inhibition is -0.36% (inactive). For `[O-]/[N+](=C\c1ccc(OC(F)F)cc1)c1ccccc1`, the RAM network inhibition is 1.08% (inactive). The result for `COc1ccccc1NC(=O)C1=C(C)Nc2nnnn2C1c1cccc(C)c1` (configuration not stated) reads 2.19% (inactive); that for `CCOCCn1c(SCC(=O)OCc2ccccc2)nc2c1c(=O)[nH]c(=O)n2C`, 3.42% (inactive); that for `O=C(NCCCN1CCOCC1)c1ccco1`, 2.27% (inactive). As to `Cc1cccc(NC(=O)c2ccc(S(=O)(=O)N(C)C)cc2)c1`, the RAM network inhibition is 1.69% (inactive). On to `Cc1cc(=S)n(-c2ccccc2)n1C`, for which the RAM network inhibition is 0.45% (inactive).

On to `O=C(O)C1C2C=CC3(CN(C/C=C/c4ccccc4)C(=O)C13)O2` (configuration not stated), for which the RAM network inhibition is 3.71% (inactive).
